Screening results as filed in PubChem.
a7 integrin act: qHTS for Activators of Integrin-Mediated Alleviation for Muscular Dystrophy | alpha7betagal myoblasts, beta-gal FDG fluorescence, 48 h | 0.064% of 350,000 active | Potency, µM (titrated, usually from 38.3 µM), most hits filed as activators | AID 624291, 2012; note: nearly all actives have a fitted effect of over 60% in size
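alpha7betagal+/- myoblasts (passage 13, 250/well) treated 48 h at 37C with compounds at 1:260 dilution of DMSO stock. Lysed, then beta-galactosidase activity read as FDG fluorescence (ex 480/em 540) after 30 min, with pre-read for autofluorescence.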
MBNL1 CUG block: qHTS Assay for Inhibitors of MBNL1-poly(CUG) RNA binding; AID 2675, 2010; Muscleblind-like protein 1 (Homo sapiens), Q9NR56; TR-FRET MBNL1-His/biotin-(CUG)12 binding, 665/545 ratio; 0.036% of 280,000 active; Potency, µM (top dose mostly 57.5 µM), usual class: inhibitors; active = well fitted inhibition curve with a large enough effect in the signal ratio, with a control signal flat, not every such curve was filed as active; inconclusive = small, poorly fitted or top-dose-only effect, or effect the other way, or a change in a side signal; inactive = no such curve, though single readings can be large or run the other way; the % refers to the signal ratio
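Compound titration spanned 92 nM–58 uM against the MBNL1-His/biotin-(CUG)12 complex. After 60 min at room temperature with 5 nM streptavidin-XL665 and 0.055 ng/ul terbium anti-His, ratiometric 665/545 nm emission (Ex 340 nm) normalized to controls.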
TSHR antagonist: Antagonists of the Thyroid Stimulating Hormone Receptor: HTS campaign. Thyrotropin receptor (Homo sapiens), P16473. 0.2% of 330,000 active. activity change, negative = inhibition, % at 11.5 µM. TSHR-expressing cells, TSH-stimulated cAMP HTRF, 2 h; hits give low values;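 active = activity change below a set negative limit, meaning inhibition stronger than a set level, cut at about -70% in these data; inconclusive = activity change between two set negative limits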
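Competitive HTRF cAMP read-out (cryptate anti-cAMP antibody, cAMP-d2; 30 min, room temperature) in freshly harvested TSHR cells. Compounds added before TSH at EC80 (4nM final), followed by 2 hours' incubation at 37 deg C.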
TCR activator: Activators of T cell receptors: qHTS campaign | primary human leukocytes, anti-CD3, IL-2 HTRF, 48 h | Potency, µM (highest dose often 9.22 µM), actives largely listed as activators | 330,000 tested, under 10 active | AID 504894, 2011
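Compounds are tested in HTS on primary human leukocytes co-incubated with a-CD3 beads for 48 hr. IL-2 output is measured by time-resolved FRET.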
TSG101-PTAP inh: qHTS Assay for Iinhibitors of HIV-1 Budding by Blocking the Interaction of PTAP/TSG101 | Fluorescence polarization, FITC-PTAP peptide / Tsg101 binding | 340,000 tested, under 10 active | Potency, µM (highest dose often 115 µM), most hits filed as inhibitors | AID 493005, 2010 | Tumor susceptibility gene 101 protein (Homo sapiens), Q99816; active = well fitted inhibition curve with a large enough effect in the main read-out, with a control signal flat, not every such curve was filed as active; inconclusive = small, poorly fitted or top-dose-only effect, or effect the other way, or a change in a side signal; inactive = no such curve, though single readings can be large or run the other way
Target sequence (Q99816 whole entry, looked up): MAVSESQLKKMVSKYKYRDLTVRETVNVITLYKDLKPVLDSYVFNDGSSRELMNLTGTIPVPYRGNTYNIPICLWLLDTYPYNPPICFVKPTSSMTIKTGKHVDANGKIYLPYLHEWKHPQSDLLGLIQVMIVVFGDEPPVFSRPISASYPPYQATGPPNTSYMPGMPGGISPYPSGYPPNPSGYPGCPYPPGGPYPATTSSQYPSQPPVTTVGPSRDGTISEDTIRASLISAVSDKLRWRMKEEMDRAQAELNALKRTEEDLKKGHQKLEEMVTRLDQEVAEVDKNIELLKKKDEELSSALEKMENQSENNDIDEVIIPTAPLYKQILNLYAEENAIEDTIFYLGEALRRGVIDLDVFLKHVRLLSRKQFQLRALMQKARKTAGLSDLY
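Tsg101 binding domain (10 uM final) was mixed with compound and a FITC-labeled PTAP peptide (50 nM final) in HEPES pH 7.5 buffer with NaCl, Tween 20, EDTA and TCEP; fluorescence polarization was read after 20 min at r.t.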
CBFb-RUNX1 inh: qHTS Assay for Compounds Blocking the Interaction Between CBF-beta and RUNX1 for the Treatment of Acute Myeloid Leukemia. 230,000 tested, under 10 active. Potency, µM (highest dose often 59.8 µM), most hits filed as inhibitors. AID 1477, 2009. AlphaScreen CBFb-His/RUNX1-biotin binding, biochemical
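AlphaScreen proximity signal reports loss of binding between His-tagged CBF-beta and biotin-labelled RUNX1, each at 30 nM. Proteins are pre-associated for 20 minutes, compounds added for 15 minutes, then beads for 90 minutes, all at ambient temperature.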
Of the large screens only hits and unclear results are named; the others gave an inactive call. This is a sample that favours compounds with a hit; in the whole collection about 0.26% have one here. Unless noted, calls come from the whole dose curve; as a rule, active = well fitted curve in the direction sought with a large enough effect; inconclusive = small, poorly fitted or top-dose-only effect, or another doubt; inactive = no such curve, though single readings can be large; an effect the other way counts as inactive or inconclusive.

CN[C@H]1CCc2cc(OC)c(OC)c(OC)c2-c2ccc(N[C@@H]3CCCCNC3=O)c(=O)cc21	none (no result: a7 integrin act, MBNL1 CUG block, TSHR antagonist, TCR activator, TSG101-PTAP inh)
CC1CCN(S(=O)(=O)c2ccc(S(=O)(=O)N3CCCC3)cc2)CC1	a7 integrin act 8.9µM (no result: CBFb-RUNX1 inh)
O=C(CCc1ccccc1)N1CCN(C(=O)CCc2ccccc2)CC1	none (no result: MBNL1 CUG block, TSHR antagonist, CBFb-RUNX1 inh)
Cc1cccc(CS(=O)(=O)c2ncc(Cl)c(C(=O)Nc3nnc(C(C)C)s3)n2)c1	MBNL1 CUG block inconclusive, TSHR antagonist -74 (no result: CBFb-RUNX1 inh)
COC(=O)C1=C(C(=O)OC)[C@@H]2N(C)c3ccccc3[C@@]23C[C@@H](C(=O)OC)N(S(=O)(=O)c2ccc(C(F)(F)F)cc2)C3=N1	none (no result: a7 integrin act, MBNL1 CUG block, TSHR antagonist, TCR activator, TSG101-PTAP inh)
CCc1c(C(=O)NCCc2ccc(N3CCCCC3)cc2)[nH]c2ccc(Cl)cc12	none (no result: a7 integrin act, MBNL1 CUG block, TCR activator, TSG101-PTAP inh, CBFb-RUNX1 inh)
COc1ccc(S(=O)(=O)N2CCN(C3CCCC(C)C3)CC2)cc1 (stereo unspecified)	none (no result: CBFb-RUNX1 inh)
CO[C@H]1COC(=O)[C@@H](C)COC(=O)[C@H](C)NC(=O)C/C=C\[C@H]1C	none (no result: a7 integrin act, MBNL1 CUG block, TSHR antagonist, TCR activator, TSG101-PTAP inh)
O=C(NCCS(=O)(=O)N1CCN(c2ccccc2)CC1)C1CC(=O)N(c2ccccc2)C1 (stereo unspecified)	TSHR antagonist -135 (no result: CBFb-RUNX1 inh)
O=S(=O)(c1cc(Br)c(Cl)s1)N1CCCC1	TSHR antagonist -78
CC1CCC2C(=O)OC(COc3ccc(C(C)(C)C)cc3)CN2C1c1ccc(Br)cc1 (stereo unspecified)	none (no result: a7 integrin act, MBNL1 CUG block, TSHR antagonist, TCR activator, TSG101-PTAP inh)
CCC(NC(=O)Nc1nnc(C(F)(F)F)s1)(C(F)(F)F)C(F)(F)F	TSHR antagonist -87
COc1ccc(NC(=O)CSc2nc3[nH]c(=O)[nH]c(=O)c3s2)cc1OC	TSHR antagonist -73 (no result: CBFb-RUNX1 inh)
CCCCCCCCCCCCCCCCCCOC[C@H](COP(=O)([O-])OCC[N+](C)(C)C)OC	TSHR antagonist -81, CBFb-RUNX1 inh inconclusive (no result: a7 integrin act, MBNL1 CUG block, TCR activator, TSG101-PTAP inh)
CCCCCCCCCCCCCCCCOCC(COP(=O)([O-])OCC[N+](C)(C)C)OC (stereo unspecified)	none (no result: a7 integrin act, MBNL1 CUG block, TSHR antagonist, TCR activator, TSG101-PTAP inh)
Cc1cc(NC(=O)CCC(=O)N(Cc2cccnc2)C(C(=O)NC(C)(C)C)c2ccccc2Cl)no1 (stereo unspecified)	a7 integrin act 4µM (no result: CBFb-RUNX1 inh)
OC[C@H]1O[C@@H](O[C@@H]2OC=C[C@H]3[C@H](O)[C@@H]4O[C@]4(CO)[C@@H]23)[C@H](O)[C@@H](O)[C@@H]1O	none (no result: a7 integrin act, MBNL1 CUG block, TSHR antagonist, TCR activator, TSG101-PTAP inh)
COc1ccccc1NC(=O)NC1(C(=O)N2CCCCC2)CCCCC1	TSHR antagonist -75 (no result: CBFb-RUNX1 inh)
CCOC(=O)N1CCN(C(=O)CCc2ccccc2)CC1	a7 integrin act inconclusive, TSHR antagonist -128 (no result: TCR activator, CBFb-RUNX1 inh)
Cc1c(Cl)sn(-c2ccc(Cl)cc2)c1=O	TSHR antagonist -88
Cc1ccc(S(=O)(=O)N2CCC(C)CC2)cc1	none (no result: CBFb-RUNX1 inh)
O=C(NCC1CCCCC1)c1nnc(C(=O)NCC2CCCCC2)c2c1[nH]c1ccccc12	none (no result: a7 integrin act, MBNL1 CUG block, TSHR antagonist, TCR activator, TSG101-PTAP inh)
Cn1nc(C(F)(F)F)c(-c2cccc(C(F)(F)F)c2)c1NC(=O)CSCC(=O)O	TSHR antagonist -74
CC1CCCC(N2CCN(S(=O)(=O)c3ccccc3)CC2)C1 (stereo unspecified)	TSHR antagonist -108 (no result: CBFb-RUNX1 inh)
O=C(O)c1cc(S(=O)(=O)N2CCCCC2)sc1Cl	none
CCOc1ccccc1NC(=O)c1nc(S(=O)(=O)Cc2cccc(C)c2)ncc1Cl	TSHR antagonist -83 (no result: CBFb-RUNX1 inh)
Cc1ccc(CS(=O)(=O)c2ncc(Cl)c(C(=O)Nc3nnc(C(C)C)s3)n2)cc1	TSHR antagonist inconclusive (no result: CBFb-RUNX1 inh)
CC(C)c1nnc(NC(=O)c2nc(S(=O)(=O)Cc3ccc(F)cc3)ncc2Cl)s1	TSHR antagonist -75 (no result: CBFb-RUNX1 inh)
O=C(Nc1nnc(C2CC2)s1)c1ccc(Cl)c(S(=O)(=O)N2CCc3ccccc3C2)c1	TSHR antagonist -90
